Screens deposited in PubChem by several laboratories.
MPTP inh = inhibitors of mitochondrial permeability transition pore; inhibition, % at 10 µM; 1.4% of 360,000 active; isolated mouse mitochondria, Ca2+ swelling absorbance, 30 min;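 active = inhibition of 50% or more, scaled per plate between neutral and stimulator controls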
HSF1 activator = increases HSF-1 driven luciferase reporter signal; activation, % at 9 µM; NIH3T3-HGL HSF-1 luciferase reporter, MG132, 8 h; 100% = twice DMSO control signal; 1.7% of 300,000 active;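 active = mean replicate activation of at least 50% with a set share of replicates each reaching 50%; inconclusive = only one of those two conditions met; inactive = mean below 50% and too few replicates reaching it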
Platelet DG rel = modulates dense granule release in human platelets; human platelet-rich plasma, SFLLRN dense granule ATP release, luminescence; inhibition, %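 (compounds screened at 7.5 µM in platelet-rich plasma)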; 0.22% of 300,000 active; AID 1663;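 active = mean replicate score, as percent of positive control, at or above 50; inconclusive = mean below 50 but at least one replicate at or above 50; inactive = mean and every replicate below 50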
HSP90 refold inh = inhibitors of HSP90 luciferase refolding in rabbit reticulocyte lysate; luciferase refolding luminescence, 3 h; inhibition, % at 5.6 µM; 0.91% of 290,000 active;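 active = inhibition above the screen-wide mean plus 3 SD, computed separately per campaign, cut at about 16% in these data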;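 note: inhibitors lower the luminescence because luciferase stays unfolded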
dFosB act = enhances mouse delta FosB homodimer DNA binding; P13346; purified delta FosB, TAMRA-CDK5 oligo fluorescence polarization; percent of positive-control signal above neutral wells; activation, % at 25 µM; 0.99% of 340,000 active;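 active = mean activation above about 17%, with every replicate also reaching it, limit read from the data, passing the limit was not always enough; inconclusive = only one of the two conditions met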
Target sequence (P13346 whole entry, looked up): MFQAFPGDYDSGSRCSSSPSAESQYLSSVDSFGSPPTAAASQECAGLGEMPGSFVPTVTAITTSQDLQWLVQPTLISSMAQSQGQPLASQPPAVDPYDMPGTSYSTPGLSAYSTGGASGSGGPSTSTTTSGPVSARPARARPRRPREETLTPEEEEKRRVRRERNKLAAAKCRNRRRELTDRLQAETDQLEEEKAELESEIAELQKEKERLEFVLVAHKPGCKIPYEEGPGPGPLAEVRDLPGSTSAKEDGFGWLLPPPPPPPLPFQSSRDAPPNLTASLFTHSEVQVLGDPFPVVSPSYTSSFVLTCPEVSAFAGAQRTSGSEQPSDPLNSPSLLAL
HSF1 inhib = HSF1 inhibition; activity change, negative = inhibition, % at 7.5 µM (by protocol); 0.77% of 300,000 active; NIH3T3-HGL HSE-luciferase, MG132-induced, luminescence 8 h; hits give low values;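 active = more than half of replicate wells show activity change below -50%, luminescence cut by over half; inconclusive = some wells, but at most half, below -50%; inactive = no replicate well below -50%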;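 note: luciferase reports HSF-1 transcriptional activity via heat shock element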
Numbers stand for hits; - = inactive; ? = inconclusive; . = no result given. A selection: hits, their analogues and other compounds. The true share with any hit is near 4.9%.

SMILES	MPTP inh	HSF1 activator	Platelet DG rel	HSP90 refold inh	dFosB act	HSF1 inhib
COc1ccc(-c2c3c(=O)n(C)c(=O)n(C)c3c3nnc4ccccc4n23)cc1	.	.	.	-	.	.
O=C(Nc1ccc(Cl)cc1)/C(=C/c1cccc(O)c1)c1nc2ccccc2s1	-	-	-	-	-	-76
Cc1cc(C)c(NC(=O)CSc2nncn2-c2cccnc2)c(C)c1	-	-	-	-	-	-54
CCc1nc2c(OCc3ccccc3C)cccn2c1N(C)C(=O)C1CC1	-	.	.	.	.	.
CN(C)S(=O)(=O)c1cccc(NC(=O)CCc2nc3cc(S(=O)(=O)N4CCOCC4)ccc3n2C)c1	-	-	-	.	-	-
Cc1cc(C)n(CCCNC(=O)C(C)(C)Oc2ccc(Cl)cc2)n1	-	.	.	.	-	.
Cc1ccc(CCNC(=O)C2CCN(S(=O)(=O)c3cccc4cccnc34)CC2)cc1	-	-	-	-	-	-
CC(NC(=O)c1sc2ccccc2c1Cl)C1CCCO1 (stereo not drawn)	-	69	-	-	-	-
CCCN1CCc2c(sc(NC(=O)c3ccc(S(=O)(=O)N(C)c4ccccc4)cc3)c2C(N)=O)C1	-	-	-	-	42	-
CCN(c1ccccc1)c1nc(=O)c2cccnc2s1	-	-	-	-	-	-
Cc1ccccc1OCCCC(=O)Nc1nccs1	-	-	-	-	-	-
O=C(CCN1C(=O)/C(=C/c2ccc(F)cc2)SC1=S)NNC(=O)c1cccnc1	-	-	-	-	-	-
O=C(O)c1cccc(NC(=S)N/N=C/c2cccc(O)c2)c1	-	-	-	-	-	?
COC(=O)/C(=C\C(=O)c1ccccc1)Nc1ccc(OC)cc1	-	51	-	-	-	-
O=C(O)c1ccccc1C(=O)Nc1ccccn1	-	-	-	-	-	-
COc1cccc(NC(=S)NNC(=O)c2ccccc2OC(F)F)c1	-	-	-	-	-	-
CCCNC(=O)C1(C)CCN(Cc2ccc(-n3ccnc3)cc2)C1 (stereo not drawn)	-	.	.	.	.	.
COc1ccccc1NC(=O)C(C)OC(=O)CCCOc1ccccc1 (stereo not drawn)	-	-	-	.	-	-
CC(Cc1cccs1)NC(=O)Nc1ccc(Cl)cc1 (stereo not drawn)	-	61.9	-	-	-	-
CC(C)(C)c1nnc(NC(=O)COc2ccc3c(c2)OCO3)s1	-	-	-	.	-	-
CCSc1nnc([C@H](Cc2c[nH]c3ccccc23)NC(=O)OC(C)(C)C)o1	-	59	-	-	-	-
Clc1ccccc1Nc1nnc(-c2ccncc2)s1	-	-	69	22	-	-
CCCN(C(=O)CSCc1ccc(C)cc1)c1c(N)n(Cc2ccccc2)c(=O)[nH]c1=O	-	.	.	.	.	.
COc1ccccc1N1CCN(C(=O)CCNS(=O)(=O)c2ccc3c(c2)CCC(=O)N3)CC1	-	-	-	16.3	-	-
O=C(NCc1ccccn1)Nc1cccc(Cl)c1	-	55.6	-	-	-	-
SMILES	MPTP inh	HSF1 activator	Platelet DG rel	HSP90 refold inh	dFosB act	HSF1 inhib
O=C(Nc1nc2ccc(F)cc2s1)c1cccs1	-	79.5	-	-	-	-
CSc1ccccc1C(=O)Nc1ncc(C)s1	-	-	55	-	-	-
Cc1ccc(NC2=C/C(=N/S(=O)(=O)c3cccs3)c3ccccc3C2=O)cc1C	-	-	-	-	-	-
Cc1cc(C)c(NS(=O)(=O)c2cccc3cccnc23)c(C)c1	-	-	-	-	-	-
O=C(C#Cc1ccccc1)c1cccc([N+](=O)[O-])c1	-	101	-	-	-	-
CCc1ccc(OCC(=O)O/N=C(\N)c2ccccn2)cc1	-	64	-	-	.	-
Cc1cccc(NC(=O)c2cc3ccccc3o2)c1	-	76	-	-	-	-
COc1ccc2c(c1OC)C(=O)OC2Nc1ccc(S(=O)(=O)N=C(N)N)cc1 (stereo not drawn)	-	-	-	-	-	-60
O=C(NCc1ccco1)c1ccccc1-c1ccccc1	-	-	-	-	-	-
O=C(CSc1n[nH]c(-c2cccs2)n1)N1CCCC1	-	.	.	.	-	.
COc1ccc([C@H]2C[C@@H](O)C[C@@H](CCn3cc(-c4ccccc4)nn3)O2)cc1	-	.	.	.	.	.
O=C(CC1SC(=NCCc2ccccc2)N(/N=C/c2cccs2)C1=O)Nc1ccc(Cl)cc1 (stereo not drawn)	-	69	-	-	-	-
O=C(Nc1nc2nc(-c3ccccc3)cc(-c3ccccc3)n2n1)c1ccco1	-	-	-	-	68	-
Nc1cccc2c(=O)c3ccccc3[nH]c12	-	-	-	-	-	-
COc1ccc(OCCCC(=O)OC(C)C(=O)Nc2cccc(C(C)=O)c2)cc1 (stereo not drawn)	-	-	-	-	-	-
CCOC(=O)C1=CN(Cc2ccco2)S(=O)(=O)NC1c1cccc(OC)c1 (stereo not drawn)	-	.	.	.	-	.
Cc1cc(O)c(C2=Nc3ccccc3SC(c3ccc(Cl)cc3)C2)c(=O)o1 (stereo not drawn)	-	-	-	-	-	-54.2
N#C/C(=C\c1ccc(OCc2ccc(Cl)cc2)cc1)C(=O)Nc1cccc(C(=O)O)c1	-	120	-	-	-	-
O=C(O)C1C2C=CC(C2)C1C(=O)Nc1ccc2c(c1)OCCO2 (stereo not drawn)	-	-	-	-	-	-57
CC/C(=N/NC(=O)c1ccc2c(c1)OCO2)c1ccccc1O	-	-	-	.	-	-
Cc1ccc(OCC(=O)Nc2ccccc2[N+](=O)[O-])c(Br)c1	-	55.2	-	-	-	-
Cc1ccc(/C=C/C(=O)Nc2ncc(C)s2)o1	-	-	-	-	-	-
O=C(O)C1C2C=CC(O2)C1C(=O)Nc1ccc2c(c1)OCCO2 (stereo not drawn)	.	-	-	-	.	-74
Cc1cc(=O)[nH]c(-n2nc(C)cc2C)n1	-	-	-	-	-	-
O=C(NCCc1csc(-c2ccccc2)n1)c1c(F)cccc1F	-	-	-	41	-	-
SMILES	MPTP inh	HSF1 activator	Platelet DG rel	HSP90 refold inh	dFosB act	HSF1 inhib
COc1cc(SC)ccc1C(=O)Nc1ccon1	-	-	-	-	-	-
Cc1ccc(-n2nnc(-c3cccnc3Cl)n2)cc1	-	70	-	-	-	-
COc1ccc(/C=C2\CCC/C(=C\c3ccc(OC)c(OC)c3OC)C2=O)c(OC)c1OC	-	53	-	-	-	-
CC/C(C)=N\N=C\c1c(O)n(CC)c2cc(C3=NNC(=O)CC3)ccc12	-	-	75	-	-	-
COC1(OC)N=C(N)C2(C#N)C(c3ccc(F)cc3)C12C#N (stereo not drawn)	-	-	-	-	-	-
CC(C)c1nc2ccccc2c2nnc(SCC(=O)NCc3ccco3)n12	-	-	-	-	-	-60
